Source: PubChem BioAssay (EPA / NIEHS)
Inconclusive results are not listed. Active and inactive are the calls of the source. Rule for the calls, unless noted: active = hit-call score of the fitted dose curve at least 0.9, where 1 is the maximum; inactive = score below 0.9.

Experiments:
[1] = ATG_PXRE_CIS: Attagene CIS-FACTORIAL HepG2 Assay for human Pregnane X Receptor Element (PXRE) (AID 2282957); conditions: HepG2 Attagene CIS-FACTORIAL PXRE reporter, mRNA; actives raise or lower the signal
In short: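 Multiplexed cis-reporter assay in transiently transfected human HepG2 cells; 24 h chemical exposure. Reporter transcripts quantified by RT-PCR with fluorescent labeling and capillary electrophoresis.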

[2] = ATG_PPRE_CIS: Attagene CIS-FACTORIAL HepG2 Assay for human Peroxisome Proliferator-activated Response Element (PPRE) (AID 2282958); conditions: HepG2 PPRE cis-element reporter, Attagene transcription factor profiling; actives raise or lower the signal
In short: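 HepG2, transient MRTU transfection (cis promoter elements, endogenous TFs). 24 h dosing. RNA → oligo(dT) RT → PCR → 6-FAM primer extension → HpaI digest → CE. Bidirectional fit vs DMSO.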

[3] = ATG_Sox_CIS: Attagene CIS-FACTORIAL HepG2 Assay for human SRY-box transcription factor (SOX) (AID 2282960); conditions: HepG2 Attagene cis-factorial SOX reporter, mRNA; actives raise or lower the signal
In short: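 Endogenous factor activity in human liver HepG2 cells carrying transfected cis-regulated reporter units. RNA taken 24 h post-dose, reverse-transcribed, PCR-amplified and sized by capillary electrophoresis. Gain or loss of signal fitted relative to DMSO.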

[4] = target: Transcription factor Sp1 (Homo sapiens) (UniProt P08047); assay: ATG_Sp1_CIS: Attagene CIS-FACTORIAL HepG2 Assay for human Specificity Protein 1 (Sp1) (AID 2282961); conditions: HepG2 Sp1 cis-reporter transcription, actives raise or lower the signal
Transcription factor Sp1 (Homo sapiens), sequence (P08047 whole entry, looked up): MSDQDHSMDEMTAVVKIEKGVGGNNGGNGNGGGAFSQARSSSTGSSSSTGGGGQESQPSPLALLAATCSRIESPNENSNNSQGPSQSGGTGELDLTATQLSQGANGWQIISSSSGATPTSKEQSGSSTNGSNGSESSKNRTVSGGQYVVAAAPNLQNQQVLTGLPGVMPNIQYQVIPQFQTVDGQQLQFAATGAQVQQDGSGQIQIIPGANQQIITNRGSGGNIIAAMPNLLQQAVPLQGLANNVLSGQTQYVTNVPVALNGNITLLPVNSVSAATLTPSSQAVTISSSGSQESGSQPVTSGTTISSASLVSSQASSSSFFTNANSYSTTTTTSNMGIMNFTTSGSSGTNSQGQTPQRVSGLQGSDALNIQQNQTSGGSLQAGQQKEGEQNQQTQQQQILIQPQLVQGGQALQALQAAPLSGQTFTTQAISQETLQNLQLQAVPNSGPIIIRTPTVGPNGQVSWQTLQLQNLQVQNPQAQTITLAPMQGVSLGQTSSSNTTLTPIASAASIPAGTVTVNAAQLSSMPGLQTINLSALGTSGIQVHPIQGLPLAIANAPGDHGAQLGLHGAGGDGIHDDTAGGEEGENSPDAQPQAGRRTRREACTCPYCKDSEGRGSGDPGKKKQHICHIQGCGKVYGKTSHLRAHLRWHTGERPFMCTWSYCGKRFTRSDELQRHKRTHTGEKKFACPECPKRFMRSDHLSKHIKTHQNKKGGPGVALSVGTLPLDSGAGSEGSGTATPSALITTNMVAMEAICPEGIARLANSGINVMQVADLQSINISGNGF
In short: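 Transient MRTU-transfected HepG2, 24 h compound exposure. Total RNA → oligo(dT) RT → PCR of reporter → 6-FAM primer extension → HpaI digest → CE. Endpoint fitted both directions vs DMSO.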

[5] = ATG_SREBP_CIS: Attagene CIS-FACTORIAL HepG2 Assay for human Sterol Regulatory Element Binding (SREBP) (AID 2282962); conditions: HepG2 Attagene cis-factorial SREBP reporter, mRNA; actives raise or lower the signal
In short: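 Transfected HepG2 (cis-regulated reporter library, endogenous TFs) → compound 24 h → total RNA → oligo(dT) RT → reporter-specific PCR → FAM primer extension, HpaI cut → CE fluorescence. Fit bidirectional vs DMSO.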

[6] = target: Signal transducer and activator of transcription 3 (Homo sapiens) (UniProt P40763); assay: ATG_STAT3_CIS: Attagene CIS-FACTORIAL HepG2 Assay for human Signal Transducer and Activator of Transcription 3 (STAT3) (AID 2282963); conditions: HepG2, Attagene cis-factorial STAT3 reporter transcription; actives raise or lower the signal
Signal transducer and activator of transcription 3 (Homo sapiens), sequence (P40763 whole entry, looked up): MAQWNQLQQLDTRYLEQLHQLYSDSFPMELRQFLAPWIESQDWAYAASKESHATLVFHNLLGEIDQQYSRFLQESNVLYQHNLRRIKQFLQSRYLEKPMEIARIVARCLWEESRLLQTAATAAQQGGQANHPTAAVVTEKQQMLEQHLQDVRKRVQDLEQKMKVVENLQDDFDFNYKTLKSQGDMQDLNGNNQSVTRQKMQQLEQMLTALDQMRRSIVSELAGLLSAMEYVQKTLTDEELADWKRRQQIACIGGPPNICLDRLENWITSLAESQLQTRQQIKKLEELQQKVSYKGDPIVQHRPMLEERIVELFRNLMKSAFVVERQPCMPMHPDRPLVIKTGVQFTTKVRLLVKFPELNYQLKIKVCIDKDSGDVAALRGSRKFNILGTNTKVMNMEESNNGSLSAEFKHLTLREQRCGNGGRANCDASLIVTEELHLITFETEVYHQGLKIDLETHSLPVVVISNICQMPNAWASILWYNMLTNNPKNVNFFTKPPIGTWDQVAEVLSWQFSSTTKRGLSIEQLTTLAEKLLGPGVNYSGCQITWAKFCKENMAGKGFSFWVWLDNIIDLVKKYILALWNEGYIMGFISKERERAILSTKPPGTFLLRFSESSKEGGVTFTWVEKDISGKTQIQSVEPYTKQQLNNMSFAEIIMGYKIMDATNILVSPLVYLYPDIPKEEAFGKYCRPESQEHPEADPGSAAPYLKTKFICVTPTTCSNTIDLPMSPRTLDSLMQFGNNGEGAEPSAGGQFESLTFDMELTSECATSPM
In short: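 HepG2 cells transiently transfected with cis-element-driven multiple reporter transcription units; after 24 h chemical exposure, reporter mRNA measured by RT-PCR, 6-FAM primer-extension labelling, HpaI digestion and capillary electrophoresis. Bidirectional fitting versus DMSO baseline.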

[7] = ATG_TA_CIS: Attagene CIS-FACTORIAL HepG2 Assay for human TA Basal Promoter (AID 2282964); conditions: HepG2 Attagene CIS-factorial TA basal promoter reporter; actives raise or lower the signal
In short: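 Read-out: fluorescent reporter-transcript fragments resolved by capillary electrophoresis after RT-PCR and HpaI digestion. Source: HepG2 cells carrying transiently transfected multi-reporter cis constructs, treated 24 h. Endpoint fitted bidirectionally relative to DMSO.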

[8] = ATG_TAL_CIS: Attagene CIS-FACTORIAL HepG2 Assay for human TAL Basal Promoter (AID 2282966); conditions: HepG2 Attagene cis-factorial TAL promoter reporter; actives raise or lower the signal;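 note: background control endpoint measuring basal TAL promoter reporter mRNA not a specific factor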
In short: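 Steps: transfect HepG2 with multiple reporter transcription units; dose 24 h; isolate RNA, reverse-transcribe, PCR-amplify, label with 6-FAM, digest with HpaI; resolve by capillary electrophoresis. Bidirectional fitting against DMSO baseline.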

[9] = ATG_TGFb_CIS: Attagene CIS-FACTORIAL HepG2 Assay for human Transforming Growth Factor (TGF) (AID 2282967); conditions: HepG2 Attagene CIS TGFb reporter, mRNA transcription; actives raise or lower the signal
In short: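 Transient MRTU transfection of HepG2 (FuGene 6). Dose 24 h. TriZol RNA, oligo(dT) RT, PCR, 6-FAM primer extension, HpaI cut, CE. Bidirectional fit, DMSO = baseline.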

[10] = ATG_VDRE_CIS: Attagene CIS-FACTORIAL HepG2 Assay for human Vitamin D Receptor Element (VDRE) (AID 2282968); conditions: HepG2 VDRE cis-reporter transcription, actives raise or lower the signal
In short: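 HepG2 cells transiently transfected with cis-element reporter units, dosed 24 h; reporter mRNA measured by RT-PCR, 6-FAM labeling, HpaI digestion and capillary electrophoresis. Activity fitted bidirectionally against DMSO baseline.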

[11] = target: Nuclear receptor subfamily 1 group I member 3 (Homo sapiens) (UniProt Q14994); assay: ATG_CAR_TRANS: Attagene TRANS-FACTORIAL HepG2 Assay for human Constitutive Androstane Receptor (CAR) (AID 2282969; active = hit-call score of the fitted dose curve at least 0.9, where 1 is the maximum;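 note: activators raise reporter mRNA above DMSO so AC50 marks induction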); conditions: HepG2 Attagene TRANS-FACTORIAL CAR reporter
Nuclear receptor subfamily 1 group I member 3 (Homo sapiens), sequence (Q14994 whole entry, looked up, the tested form may be a part): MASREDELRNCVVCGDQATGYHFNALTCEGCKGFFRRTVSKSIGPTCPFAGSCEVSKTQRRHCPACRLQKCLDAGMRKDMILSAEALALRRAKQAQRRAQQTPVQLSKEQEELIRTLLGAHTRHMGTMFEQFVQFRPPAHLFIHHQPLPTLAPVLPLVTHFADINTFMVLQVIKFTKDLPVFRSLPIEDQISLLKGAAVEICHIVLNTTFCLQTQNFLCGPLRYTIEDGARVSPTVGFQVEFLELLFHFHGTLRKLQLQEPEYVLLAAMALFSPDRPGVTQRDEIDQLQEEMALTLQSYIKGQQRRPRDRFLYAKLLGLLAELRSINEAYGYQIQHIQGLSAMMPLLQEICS
In short: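 HepG2 cells transiently transfected with multiplexed GAL4-UAS reporter units expressing chimeric NR-Gal4 proteins; compound exposure 24 h. Reporter mRNA measured by RT-PCR, 6-FAM labelling, HpaI digestion and capillary electrophoresis; gain-of-signal fitted against DMSO baseline.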

[12] = target: X-box-binding protein 1 (Homo sapiens) (UniProt P17861); assay: ATG_Xbp1_CIS: Attagene CIS-FACTORIAL HepG2 Assay for human X-box Binding Protein 1 (XBP1) (AID 2282972); conditions: HepG2 XBP1 cis-element reporter, Attagene multiplex; actives raise or lower the signal
X-box-binding protein 1 (Homo sapiens), sequence (P17861 whole entry, looked up): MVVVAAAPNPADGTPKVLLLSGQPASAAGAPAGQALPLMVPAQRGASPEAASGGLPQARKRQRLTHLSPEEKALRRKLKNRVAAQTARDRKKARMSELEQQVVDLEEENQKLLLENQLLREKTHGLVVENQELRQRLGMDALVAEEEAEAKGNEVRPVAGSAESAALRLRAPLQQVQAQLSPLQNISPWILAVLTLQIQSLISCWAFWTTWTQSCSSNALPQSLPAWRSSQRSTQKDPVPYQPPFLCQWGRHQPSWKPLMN
In short: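 HepG2, transient MRTU transfection (cis-promoter driven), 24 h compound exposure. Total RNA → oligo(dT) RT → PCR → 6-FAM labeling → HpaI cut → CE. Bidirectional fit vs DMSO.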

[13] = target: Glucocorticoid receptor (Homo sapiens) (UniProt P04150); assay: ATG_GR_TRANS: Attagene TRANS-FACTORIAL HepG2 Assay for human Glucocorticoid Receptor (GR) (AID 2282978; active = hit-call score of the fitted dose curve at least 0.9, where 1 is the maximum;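 note: activators score as hits since higher reporter transcript over DMSO is fitted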); conditions: HepG2 Attagene TRANS GR reporter, mRNA transcription
Glucocorticoid receptor (Homo sapiens), sequence (P04150 whole entry, looked up, the tested form may be a part): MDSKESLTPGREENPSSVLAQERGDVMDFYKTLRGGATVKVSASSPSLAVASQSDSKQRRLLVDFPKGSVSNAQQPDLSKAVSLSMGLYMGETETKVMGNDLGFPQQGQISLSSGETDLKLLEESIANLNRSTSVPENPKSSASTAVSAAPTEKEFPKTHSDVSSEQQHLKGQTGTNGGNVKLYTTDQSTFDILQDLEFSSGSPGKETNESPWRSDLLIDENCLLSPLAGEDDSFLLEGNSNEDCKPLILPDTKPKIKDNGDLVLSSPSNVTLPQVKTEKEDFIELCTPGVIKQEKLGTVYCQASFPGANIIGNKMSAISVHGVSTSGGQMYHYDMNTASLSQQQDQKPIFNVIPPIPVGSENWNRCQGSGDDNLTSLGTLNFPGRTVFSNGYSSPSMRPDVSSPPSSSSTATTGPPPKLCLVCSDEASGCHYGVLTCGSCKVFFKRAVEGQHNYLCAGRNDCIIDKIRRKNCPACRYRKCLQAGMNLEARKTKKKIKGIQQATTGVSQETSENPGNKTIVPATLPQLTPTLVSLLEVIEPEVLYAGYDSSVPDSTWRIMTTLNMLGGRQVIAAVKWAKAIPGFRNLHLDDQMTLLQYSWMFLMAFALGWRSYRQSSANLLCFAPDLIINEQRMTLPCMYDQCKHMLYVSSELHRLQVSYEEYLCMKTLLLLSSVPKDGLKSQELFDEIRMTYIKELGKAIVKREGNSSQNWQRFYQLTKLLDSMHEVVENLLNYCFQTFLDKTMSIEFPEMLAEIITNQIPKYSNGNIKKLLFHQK
In short: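 Fluorescent capillary-electrophoresis quantitation of reporter mRNA is the readout, taken 24 h after dosing human HepG2 cells carrying transiently transfected GAL4-UAS reporter units activated by chimeric NR-GAL4 fusions; activity scored as induction over DMSO.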

[14] = ATG_TCF_b_cat_CIS: Attagene CIS-FACTORIAL HepG2 Assay for human T-Cell-Factor with beta-catenin (TCF/b-cat) (AID 2282965); conditions: HepG2 TCF/beta-catenin cis-reporter transcription, actives raise or lower the signal
In short: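 In this cis-format system, transfected HepG2 cells report endogenous transcription factor activity. Readout after 24 h exposure is reporter transcript abundance from RT-PCR and capillary electrophoresis, analysed for gain or loss of signal versus DMSO.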

[15] = ATG_M_19_TRANS: Attagene TRANS-FACTORIAL HepG2 Assay for M19 Transcription Factor (Internal Marker) (AID 2282974; active = hit-call score of the fitted dose curve at least 0.9, where 1 is the maximum); conditions: HepG2 Attagene TRANS-FACTORIAL M19 internal marker reporter
In short: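 Fluorescence of 6-FAM-labelled reporter cDNA fragments, separated by capillary electrophoresis, served as the readout. These derived from HepG2 cells carrying transfected GAL4-UAS reporter units after 24 h dosing, with DMSO as negative control.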

[16] = ATG_RORE_CIS: Attagene CIS-FACTORIAL HepG2 Assay for human RAR-related Orphan Receptor Element (RORE) (AID 2282959); conditions: HepG2 Attagene cis-factorial RORE reporter, mRNA; actives raise or lower the signal
In short: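 Transient MRTU transfection of human HepG2 liver cells (FuGene 6); 24 h compound exposure; TriZol RNA, oligo(dT) RT, PCR, FAM labeling, HpaI cut, CE fragment analysis. DMSO = negative control/baseline.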

[17] = ATG_GAL4_TRANS: Attagene TRANS-FACTORIAL HepG2 Assay for GAL4 (Internal Marker) (AID 2282976; active = hit-call score of the fitted dose curve at least 0.9, where 1 is the maximum); conditions: HepG2 Attagene TRANS GAL4 internal marker reporter
In short: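 Liver HepG2 line bearing multiplexed GAL4-UAS reporter constructs; 24 h chemical treatment. Transcripts were quantified as fluorescent fragments on capillary electrophoresis after RT-PCR and HpaI cut, with activity fitted upward from DMSO.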

Measured: AC50

Oc1ccccc1Cl
not listed: [14] | [15] | [16] | [17]
inactive: all other assays above

COP(=S)(OC)SCN1C(=O)c2ccccc2C1=O
active: [1] 26.8 µM
not listed: [10] | [11] | [16] | [17]
inactive: all other assays above

C=CCc1ccc2c(c1)OCO2
not listed: [2] | [11] | [15] | [17]
inactive: all other assays above

Nc1ccc(Cl)cc1N
active: [1] 26.1 µM | [16] 27.7 µM | [3] 26.8 µM | [7] 9.74 µM | [10] 27.3 µM | [12] 21 µM
not listed: [2] | [15]
inactive: all other assays above

O=C(O)C1C2CCC(O2)C1C(=O)O (stereo unspecified)
active: [1] 68.6 µM | [16] 100 µM | [4] 100 µM | [10] 100 µM | [12] 100 µM
inactive: [3] | [5] | [6] | [7] | [14] | [8] | [9]
